Records with an inconclusive call do not appear. Activity calls are given as the source filed them. How the source made its calls, unless noted: active means hit-call score of the fitted dose curve at least 0.9, where 1 is the maximum; inactive means score below 0.9.
Columns and labels:
[1] = read-out: Interleukin-1 alpha (IL1a), IL1A (gene 3552); experiment: BSK_BE3C_IL1a: BioMAP Diversity Plus: BE3C Assay for Interleukin-1 alpha (IL1a) Biomarker Activity (AID 2283016); conditions: primary human bronchial epithelial cells; actives raise or lower the signal
Method in brief: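 Human primary bronchial epithelial cells, 24 h chemical exposure; IL-1a quantified by ELISA, fitted bidirectionally against DMSO. Cytotoxicity assessed in parallel by SRB total-protein staining at the time of measurement.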

[2] = read-out: Monocyte Chemoattractant Protein-1 (MCP1), CCL2 (gene 6347); experiment: BSK_3C_MCP1: BioMAP Diversity Plus: 3C Assay for Monocyte Chemoattractant Protein-1 (MCP1) Biomarker Activity (AID 2283017); conditions: primary human endothelial cells (HUVEC); actives raise or lower the signal
Method in brief: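 ELISA read-out of MCP-1 from human umbilical vein endothelial cell cultures harvested 24 h post-dosing. Gain or loss of signal was fitted relative to DMSO.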

[3] = read-out: Monocyte Chemoattractant Protein-1 (MCP1), CCL2 (gene 6347); experiment: BSK_4H_MCP1: BioMAP Diversity Plus: 4H Assay for Monocyte Chemoattractant Protein-1 (MCP1) Biomarker Activity (AID 2283018); conditions: primary human endothelial cells (HUVEC); actives raise or lower the signal
Method in brief: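 Human umbilical vein endothelial cells (4H system) exposed to chemicals for 24 h in 96-well format. MCP-1 measured by ELISA; bidirectional fitting against DMSO, with SRB total-protein staining in parallel cultures for cytotoxicity.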

[4] = read-out: Human Leukocyte Antigen - DR isotype (HLADR), HLA-DRA (gene 3122); experiment: BSK_3C_HLADR: BioMAP Diversity Plus: 3C Assay for Human Leukocyte Antigen - DR isotype (HLADR) Biomarker Activity (AID 2283019); conditions: primary human endothelial cells (HUVEC); actives raise or lower the signal
Method in brief: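 ELISA readout of surface HLA-DR on human umbilical vein endothelium, taken 24 h after chemical treatment. Gain- and loss-of-signal were both fitted relative to DMSO.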

[5] = read-out: Interleukin-8 (IL8), CXCL8 (gene 3576); experiment: BSK_3C_IL8: BioMAP Diversity Plus: 3C Assay for Interleukin-8 (IL8) Biomarker Activity (AID 2283020); conditions: primary human endothelial cells (HUVEC); actives raise or lower the signal
Method in brief: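 Primary human umbilical vein endothelial cells were dosed for 24 h. IL-8 was quantified by ELISA and fitted bidirectionally against DMSO. Cytotoxicity was assessed in parallel cultures by SRB staining at 560 nm.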

[6] = read-out: Monokine induced gamma interferon (MIG), CXCL9 (gene 4283); experiment: BSK_3C_MIG: BioMAP Diversity Plus: 3C Assay for Monokine induced gamma interferon (MIG) Biomarker Activity (AID 2283021); conditions: primary human endothelial cells (HUVEC); actives raise or lower the signal
Method in brief: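 HUVEC primary endothelial cultures dosed with chemical; MIG quantified by ELISA at 24 h. Data fitted bidirectionally against DMSO control, with parallel SRB total-protein staining for cytotoxicity.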

[7] = BSK_3C_SRB: Viability Assessment in the BioMAP Diversity Plus: 3C Assay (AID 2283023); conditions: primary human endothelial cells (HUVEC);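 further: fitted both ways against DMSO so a hit may be signal rise or drop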
Method in brief: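 Absorbance at 560 nm of sulforhodamine B-stained (0.1%) total protein served as a cytotoxicity readout in human umbilical vein endothelial cells, 24 h after chemical treatment. Signal was fitted bidirectionally relative to DMSO.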

[8] = read-out: Matrix Metallopeptidase 1 (MMP1), MMP1 (gene 4312); experiment: BSK_BE3C_MMP1: BioMAP Diversity Plus: BE3C Assay for Matrix Metallopeptidase 1 (MMP1) Biomarker Activity (AID 2283024); conditions: primary human bronchial epithelial cells; actives raise or lower the signal
Method in brief: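 Human primary bronchial epithelial cells (BE3C system) dosed for 24 h; MMP-1 quantified by ELISA. Bidirectional fit against DMSO; cytotoxicity tracked in parallel cultures by SRB total-protein staining.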

[9] = BSK_3C_Vis: BioMAP Diversity Plus: 3C Assay for Morphology Visualization (AID 2283025); conditions: primary human endothelial cells (HUVEC);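 further: fitted both ways so gain or loss versus DMSO counts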;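 on AC50: light microscopy image of cell morphology used as background control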
Method in brief: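 Human umbilical vein endothelial cell morphology was inspected by light microscopy 24 h after chemical dosing; scored bidirectionally relative to DMSO.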

[10] = read-out: Pselectin, SELP (gene 6403); experiment: BSK_4H_Pselectin: BioMAP Diversity Plus: 4H Assay for Pselectin Biomarker Activity (AID 2283026); conditions: primary human endothelial cells (HUVEC); actives raise or lower the signal
Method in brief: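 Primary human umbilical vein endothelial cells were treated 24 h, and cell-surface P-selectin was then quantified by ELISA. Bidirectional fit versus DMSO; cytotoxicity checked in parallel cultures by SRB total-protein staining.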

[11] = BSK_4H_SRB: Viability Assessment in the BioMAP Diversity Plus: 4H Assay (AID 2283027); conditions: primary human endothelial cells (HUVEC);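 further: cells exposed to compound for 24 h before staining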
Method in brief: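 Absorbance at 560 nm of SRB-stained total protein served as the viability read-out in confluent primary human umbilical vein endothelium 24 h after chemical treatment. Curves were fitted bidirectionally against DMSO as negative control.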

[12] = BSK_BE3C_SRB: Viability Assessment in the BioMAP Diversity Plus: BE3C Assay (AID 2283028); conditions: primary human bronchial epithelial cells
Method in brief: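 Cells (human bronchial epithelial, primary) are treated with chemicals, and after 24 h the parallel cultures are fixed in 10% TCA. These are then stained with 0.1% SRB and read at 560 nm. Gain or loss of signal is fitted relative to DMSO.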

[13] = read-out: Thrombomodulin, THBD (gene 7056); experiment: BSK_3C_Thrombomodulin: BioMAP Diversity Plus: 3C Assay for Thrombomodulin Biomarker Activity (AID 2283029); conditions: primary human endothelial cells (HUVEC); actives raise or lower the signal
Method in brief: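 Human umbilical vein endothelial cells were exposed to chemicals for 24 h; cell-surface thrombomodulin quantified by ELISA, with bidirectional fitting against DMSO baseline.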

[14] = read-out: Vascular endothelial growth factor receptor 2 (Homo sapiens) (UniProt P35968); experiment: BSK_4H_VEGFRII: BioMAP Diversity Plus: 4H Assay for Vascular endothelial growth factor receptor 2 (VEGFR2) Biomarker Activity (AID 2283031); conditions: primary human endothelial cells (HUVEC); actives raise or lower the signal
Method in brief: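 ELISA read-out of VEGFRII in primary human umbilical vein endothelium, taken 24 h after chemical treatment. Responses are expressed relative to DMSO, with bidirectional fitting.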

[15] = read-out: Human Leukocyte Antigen - DR isotype (HLADR), HLA-DRA (gene 3122); experiment: BSK_BE3C_HLADR: BioMAP Diversity Plus: BE3C Assay for Human Leukocyte Antigen - DR isotype (HLADR) Biomarker Activity (AID 2283032); conditions: primary human bronchial epithelial cells; actives raise or lower the signal
Method in brief: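 Human primary bronchial epithelial cells (BE3C system) exposed to compound for 24 hours; cell-surface HLA-DR measured by ELISA, fitted bidirectionally relative to DMSO. Total protein by SRB in parallel cultures tracked cytotoxicity.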

[16] = read-out: Vascular cell adhesion molecule 1 (VCAM1), VCAM1 (gene 7412); experiment: BSK_4H_VCAM1: BioMAP Diversity Plus: 4H Assay for Vascular cell adhesion molecule 1 (VCAM1) Biomarker Activity (AID 2283033); conditions: primary human endothelial cells (HUVEC); actives raise or lower the signal
Method in brief: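 Primary human umbilical vein endothelial cells, 4H stimulation system, treated for 24 h; cell-surface VCAM-1 quantified by ELISA. Bidirectional fitting against DMSO; cytotoxicity tracked by SRB total-protein staining in parallel cultures.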

[17] = read-out: Interferon-gamma inducible Protein 10 (IP10), CXCL10 (gene 3627); experiment: BSK_BE3C_IP10: BioMAP Diversity Plus: BE3C Assay for Interferon-gamma inducible Protein 10 (IP10) Biomarker Activity (AID 2283034); conditions: primary human bronchial epithelial cells; actives raise or lower the signal
Method in brief: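 Primary human bronchial epithelial cells, with IP-10 measured by ELISA 24 hours after chemical dosing. Bidirectional fit against DMSO; cytotoxicity checked by SRB total protein staining in parallel cultures.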

[18] = read-out: Monokine induced gamma interferon (MIG), CXCL9 (gene 4283); experiment: BSK_BE3C_MIG: BioMAP Diversity Plus: BE3C Assay for Monokine induced gamma interferon (MIG) Biomarker Activity (AID 2283035); conditions: primary human bronchial epithelial cells; actives raise or lower the signal;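 further: MIG protein measured by ELISA in BE3C cultures after 24 h of dosing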
Method in brief: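 MIG level was determined by ELISA after 24 h chemical treatment of primary human bronchial epithelial cells. Values were fitted bidirectionally with DMSO as the negative control and activity baseline.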

[19] = read-out: Urokinase-type plasminogen activator receptor (uPAR), PLAUR (gene 5329); experiment: BSK_4H_uPAR: BioMAP Diversity Plus: 4H Assay for Urokinase-type plasminogen activator receptor (uPAR) Biomarker Activity (AID 2283030); conditions: primary human endothelial cells (HUVEC); actives raise or lower the signal
Method in brief: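 Cell-surface uPAR ELISA signal, measured 24 h after dosing human umbilical vein endothelial cells, was analyzed with bidirectional fitting relative to DMSO. Parallel SRB staining of total protein tracked overt cytotoxicity.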

[20] = molecular target: human Vitamin D Receptor (VDR), VDR (gene 7421) (UniProt P11473); experiment: ATG_VDR_TRANS: Attagene TRANS-FACTORIAL HepG2 Assay for human Vitamin D Receptor (VDR) (AID 2283022; active means hit-call score of the fitted dose curve at least 0.9, where 1 is the maximum)
human Vitamin D Receptor (VDR), VDR (gene 7421), sequence (P11473 whole entry, looked up, the tested form may be a part): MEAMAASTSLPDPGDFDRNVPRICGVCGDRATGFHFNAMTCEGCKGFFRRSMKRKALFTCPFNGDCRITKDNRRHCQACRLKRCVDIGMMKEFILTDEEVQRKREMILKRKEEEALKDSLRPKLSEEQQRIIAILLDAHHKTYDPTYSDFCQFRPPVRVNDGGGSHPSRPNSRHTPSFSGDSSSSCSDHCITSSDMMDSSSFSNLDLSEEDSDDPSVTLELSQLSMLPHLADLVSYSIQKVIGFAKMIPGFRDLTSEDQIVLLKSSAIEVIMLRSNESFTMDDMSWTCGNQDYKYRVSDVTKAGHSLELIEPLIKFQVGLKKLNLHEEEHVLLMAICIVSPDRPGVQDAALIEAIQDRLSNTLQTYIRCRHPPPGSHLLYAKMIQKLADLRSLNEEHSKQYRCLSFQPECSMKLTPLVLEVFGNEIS
Method in brief: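 Steps: transfect HepG2 with GAL4-UAS-driven reporter constructs; dose compounds 24 h; isolate RNA, reverse-transcribe, PCR-amplify with 6-FAM-labelled primer extension and HpaI digestion; quantify fragments by capillary electrophoresis relative to DMSO.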

Measured: AC50

Nc1ccc(Nc2ccccc2)cc1
active: [4] 2.83 µM | [8] 8.67 µM | [10] 3.97 µM | [16] 3.97 µM
not listed: [19] | [20]
inactive: all other assays above

COC(=O)c1c(Cl)c(Cl)c(C(=O)OC)c(Cl)c1Cl
active: [9] 39 µM
not listed: [8] | [10] | [16] | [20]
inactive: all other assays above

C[C@](N)(Cc1ccc(O)c(O)c1)C(=O)O
not listed: [1] | [10]
inactive: all other assays above

Reference: PubChem BioAssay (EPA / NIEHS)
